This passage reports Potency results from PubChem BioAssay (NCATS).

Inconclusive results are not listed. Calls of active or inactive are those of the source. Calls come from the whole dose curve; as a rule, active = well fitted curve in the direction sought with a large enough effect; inconclusive = small, poorly fitted or top-dose-only effect, or another doubt; inactive = no such curve, though single readings can be large; an effect the other way counts as inactive or inconclusive.

The target in assay [1] is Phosphoglycerate kinase, glycosomal (Trypanosoma brucei brucei) (UniProt P07378). The experiment in a line: qHTS Validation Assay to Find Inhibitors of Phosphoglycerate Kinase (AID 504547). The procedure, abridged:
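Substrate/PGK mix plus compound; reaction started with GAPDH (100nM final) to form 1,3-BPG; 60 min RT; Kinase-Glo Plus 10 min; luminescence. TEA 100mM pH 7.6, MgCl2 5mM, Tween-20 0.01%.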
Background: In qHTS, concentration-response curves come from the screen itself.

The target of assay [2] is phosphoglycerate mutase (Leishmania major) (UniProt Q4Q090). The experiment in a line: qHTS Validation Assay to Find Inhibitors of Phosphoglycerate Mutase (AID 504548).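 Note: end-point luminescence from Kinase-GloPlus after the PGAM reaction; series mostly up to about 58 µM.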 The conditions noted are these: Potency: inhibition qHTS. The procedure, abridged:
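Inhibition of L. major PGAM was assessed by Kinase-GloPlus luminescence following a 45-minute room-temperature reaction with enzyme at 1.25nM final.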

Assay [3] concerns the target Ubiquitin carboxyl-terminal hydrolase 1 (Homo sapiens) (UniProt O94782). The experiment in a line: Inhibitors of USP1/UAF1: Pilot qHTS (AID 504865). Note: nearly all actives have a fitted effect of over 35% in size. Note: potency is the fitted concentration of half-maximal effect. The procedure, abridged: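 USP1/UAF1 complex at 1 nM preincubated 15 min at room temperature with compound, then Ub-Rho substrate added at 150 nM final. Fluorescence (480/540 nm) read kinetically in 50 mM HEPES pH 7.8, 0.5 mM EDTA, 1 mM TCEP, 0.1 mg/ml BSA, 0.01% Tween-20.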

Assay [4] is described as follows: qHTS for Inhibitors of ATXN expression: Validation of Cytotoxic Assay (AID 588349). The procedure, abridged:
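Read-out: ATP-based luminescence (CellTiter Glo) reflecting viability of HEK293 cells after 72 hr incubation at 37 degrees C with a concentration series of each compound.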

Assay [5] in a line: qHTS for Inhibitors of ATXN expression: Validation (AID 588378). Note: nearly all actives have a fitted effect of over 75% in size. Note: potency is the fitted concentration of half-maximal effect. The procedure, abridged:
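HEK293 cells carrying ATXN2-firefly luciferase reporter, treated with compound 24 h at 37 °C. Viability read first by CellTiter-Fluor (405/525 nm), then reporter expression by Bright-Glo luminescence; controls were a known ATXN2 expression inhibitor and a luciferase inhibitor.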

Ubiquitin carboxyl-terminal hydrolase 1 (Homo sapiens), sequence (O94782 whole entry, looked up): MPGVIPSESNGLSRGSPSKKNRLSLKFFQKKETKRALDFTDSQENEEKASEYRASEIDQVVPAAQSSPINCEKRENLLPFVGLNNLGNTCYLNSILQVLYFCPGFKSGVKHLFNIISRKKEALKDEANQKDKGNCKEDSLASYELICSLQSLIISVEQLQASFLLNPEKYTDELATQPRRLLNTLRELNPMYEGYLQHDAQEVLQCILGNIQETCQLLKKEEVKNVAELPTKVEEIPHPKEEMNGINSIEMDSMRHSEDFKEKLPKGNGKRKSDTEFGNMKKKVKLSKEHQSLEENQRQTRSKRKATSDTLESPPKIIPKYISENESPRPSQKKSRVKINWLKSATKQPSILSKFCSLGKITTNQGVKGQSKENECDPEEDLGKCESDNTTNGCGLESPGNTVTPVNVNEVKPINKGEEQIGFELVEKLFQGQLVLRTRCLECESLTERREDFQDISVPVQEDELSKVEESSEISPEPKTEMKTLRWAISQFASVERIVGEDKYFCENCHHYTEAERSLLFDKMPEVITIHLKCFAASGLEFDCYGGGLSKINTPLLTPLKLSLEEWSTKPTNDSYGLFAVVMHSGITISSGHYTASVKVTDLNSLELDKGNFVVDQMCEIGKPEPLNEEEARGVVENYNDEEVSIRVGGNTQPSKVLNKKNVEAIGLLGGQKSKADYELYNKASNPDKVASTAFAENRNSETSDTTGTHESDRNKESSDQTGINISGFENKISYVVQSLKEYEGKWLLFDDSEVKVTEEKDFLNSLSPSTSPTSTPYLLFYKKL
phosphoglycerate mutase (Leishmania major), sequence (Q4Q090 1-553): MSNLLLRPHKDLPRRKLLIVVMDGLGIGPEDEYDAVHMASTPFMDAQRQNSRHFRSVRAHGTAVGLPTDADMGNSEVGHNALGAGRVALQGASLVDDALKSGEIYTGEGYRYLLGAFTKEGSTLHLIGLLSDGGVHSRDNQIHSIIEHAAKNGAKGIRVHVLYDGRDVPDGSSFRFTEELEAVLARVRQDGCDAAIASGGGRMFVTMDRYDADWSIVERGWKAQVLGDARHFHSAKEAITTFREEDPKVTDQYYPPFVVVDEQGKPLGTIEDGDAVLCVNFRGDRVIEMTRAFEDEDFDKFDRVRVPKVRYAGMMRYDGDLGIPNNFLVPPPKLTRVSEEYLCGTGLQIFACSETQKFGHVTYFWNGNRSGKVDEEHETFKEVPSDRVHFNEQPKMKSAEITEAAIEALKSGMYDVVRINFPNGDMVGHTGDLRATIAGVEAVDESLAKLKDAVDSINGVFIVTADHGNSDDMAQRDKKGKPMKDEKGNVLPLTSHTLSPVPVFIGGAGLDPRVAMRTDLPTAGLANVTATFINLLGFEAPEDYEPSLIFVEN
Phosphoglycerate kinase, glycosomal (Trypanosoma brucei brucei), sequence (P07378 whole entry, looked up): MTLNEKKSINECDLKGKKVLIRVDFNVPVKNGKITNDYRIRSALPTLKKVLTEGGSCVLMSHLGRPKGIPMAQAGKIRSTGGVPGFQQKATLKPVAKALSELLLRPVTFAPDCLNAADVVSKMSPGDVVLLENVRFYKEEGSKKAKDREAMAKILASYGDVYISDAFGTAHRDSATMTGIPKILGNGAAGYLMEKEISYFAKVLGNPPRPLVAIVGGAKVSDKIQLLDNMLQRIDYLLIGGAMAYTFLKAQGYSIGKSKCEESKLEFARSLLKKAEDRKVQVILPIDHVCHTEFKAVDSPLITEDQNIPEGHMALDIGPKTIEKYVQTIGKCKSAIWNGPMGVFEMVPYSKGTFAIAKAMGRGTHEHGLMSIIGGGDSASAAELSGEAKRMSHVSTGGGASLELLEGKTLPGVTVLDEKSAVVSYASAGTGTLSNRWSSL

`CN(C)c1nc2c(Br)c(Br)c(Br)c(Br)c2[nH]1`: the Potency entry in assay [1], in assay [2], in assay [3], in assay [4] and in assay [5] was “inactive” in each case.
Consider `NCCCCC(=O)O`, for which the Potency entry in assay [1], in assay [2], in assay [3] and in assay [4] was “inactive” each time.
For the compound `CCN(CC)c1ncnc2c1ncn2[C@@H]1O[C@H](COP(=O)(O)OP(=O)(O)C(Br)(Br)P(=O)(O)O)[C@@H](O)[C@H]1O`, the Potency entry in assay [1], in assay [2], in assay [3] and in assay [4] was “inactive” each time.
Consider `C#CCN1C(C)=C(C(=O)OC)C(c2cccc([N+](=O)[O-])c2)C(C(=O)OCC)=C1C` (stereo not drawn), for which the Potency result in assay [1], in assay [2], in assay [4] and in assay [5] was “inactive” throughout.
On to `O=c1[nH]c2cc(C(F)(F)F)ccc2n1-c1cc(C(F)(F)F)ccc1O`, for which the Potency entry in assay [1], in assay [2], in assay [4] and in assay [5] was “inactive” in each case.
For the compound `O=C(O)c1cc([N+](=O)[O-])ccc1NCCCc1ccccc1`, the Potency entry in assay [1], in assay [2] and in assay [5] was “inactive” each time.
In the case of `N#C/C(=C\c1c[nH]c2ccccc12)C(=O)c1ccc(O)c(O)c1`, the Potency result in assay [2], in assay [3], in assay [4] and in assay [5] was “inactive” each time.
For the compound `N#C/C(=C\c1ccc(O)c(O)c1)C(=O)NCc1ccccc1`, the Potency result in assay [1], in assay [2] and in assay [5] was “inactive” in each case.
In the case of `Cc1cc2c(cc1Cl)N(C(=O)Nc1ccc(Oc3cccnc3C)nc1)CC2`, the Potency entry in assay [1] and in assay [2] was “inactive” throughout. Further, the Potency in assay [3] is 44.7 µM (active); in assay [5], 17.8 µM (active).
Turning to `CCc1c(C(=O)NCCc2ccc(N3CCCCC3)cc2)[nH]c2ccc(Cl)cc12`, the Potency result in assay [1], in assay [2], in assay [3], in assay [4] and in assay [5] was “inactive” throughout.
As for `O=S(=O)(c1cccc2c(I)cccc12)N1CCCNCC1`, the Potency result in assay [1], in assay [2] and in assay [3] was “inactive” in each case. Besides, the Potency in assay [5] was 12.6 µM (active).
As for `CCOC(=O)C1=C(C)NC(C)=C(C(=O)OCC)C1c1c(F)c(F)c(F)c(F)c1F`, the Potency result in assay [1], in assay [2], in assay [4] and in assay [5] was “inactive” each time.
